Active and inactive are the calls of the source.

A short description of assay [1]: small molecules captured by biotinylated probe aFSTL3 – biochemical, small-molecule microarray, fluorescence 635/667, stem cell growth factor project, primary screen (AID 1064).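 Also: measures binding of the biotinylated anti-FSTL3 antibody to printed compounds.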 As to conditions: higher = more signal.
The nature of assay [2]: binders from COS7 lysate, DM2A8 probe, primary screen, torsin A project, cell lysate, small-molecule microarray, fluorescence 635/667 (AID 1065). As to conditions: higher = more signal, COS7 lysate expressing mutant human TOR1A.
Assay [3] can be described thus: small molecules captured by biotinylated probe aFGF2 – biochemical, small-molecule microarray, fluorescence 635/667, stem cell growth factor project, primary screen (AID 1067).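 Also: measures binding of biotinylated aFGF2 protein to printed compounds on slides; z-score merges feature fluorescence and signal-to-noise across triplicate slides.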 As to conditions: higher = more signal.
Assay [4] is described as follows: small molecules captured by biotinylated probe aFGF10 – biochemical, small-molecule microarray, fluorescence 635/667, stem cell growth factor project, primary screen (AID 1071).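 Also: score merges 667 nm spot intensity and signal to noise from triplicate slides.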 As to conditions: higher = more signal.
Assay [5] has as its target Neurogenic locus notch homolog protein 2 (Homo sapiens) (UniProt Q04721). Kind of assay: small molecules binding Notch2 protein – biochemical, small-molecule microarray, 635 nm fluorescence, stem cell growth factors, primary screen (AID 1073). Conditions: higher = more signal.
In assay [6] the target is Pro-neuregulin-1, membrane-bound isoform (Homo sapiens) (UniProt Q02297). Nature of the assay: small molecules binding neuregulin-1 protein – biochemical, small-molecule microarray, fluorescence 635/667, psychiatric disease protein project, primary screen (AID 1075).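 Also: score combines 667 nm spot fluorescence with signal to noise.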 Conditions: NRG1 binding, 635 nm fluorescence, higher = more signal.
Sequence of Pro-neuregulin-1, membrane-bound isoform (Homo sapiens) (Q02297 whole entry, looked up, the tested form may be a part, canonical isoform): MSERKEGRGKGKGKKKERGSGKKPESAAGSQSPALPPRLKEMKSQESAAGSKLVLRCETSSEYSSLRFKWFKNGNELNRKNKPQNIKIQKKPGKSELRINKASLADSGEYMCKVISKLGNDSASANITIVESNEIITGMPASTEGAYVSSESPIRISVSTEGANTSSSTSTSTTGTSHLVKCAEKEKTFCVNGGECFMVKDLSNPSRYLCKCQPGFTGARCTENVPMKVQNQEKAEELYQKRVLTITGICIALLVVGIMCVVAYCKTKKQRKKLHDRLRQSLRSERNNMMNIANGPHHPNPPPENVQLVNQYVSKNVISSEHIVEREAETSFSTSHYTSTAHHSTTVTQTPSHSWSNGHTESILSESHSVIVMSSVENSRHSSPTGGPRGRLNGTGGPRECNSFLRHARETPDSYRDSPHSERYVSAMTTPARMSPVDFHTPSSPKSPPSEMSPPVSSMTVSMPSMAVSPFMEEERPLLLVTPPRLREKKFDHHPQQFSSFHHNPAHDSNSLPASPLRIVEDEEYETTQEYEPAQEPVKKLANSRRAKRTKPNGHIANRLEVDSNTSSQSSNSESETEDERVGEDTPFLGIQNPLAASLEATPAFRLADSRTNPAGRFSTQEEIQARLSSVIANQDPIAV
For assay [7], the system named is Neuregulin-1 EGF-like domain. Nature of the assay: small molecules binding NRG1 EGF domain – biochemical, small-molecule microarray, 635 nm fluorescence, primary screen (AID 1081).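 Also: binding of the protein to compounds printed on small-molecule microarray slides.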 As to conditions: higher = more signal.
Assay [8] in a line: FRG1 expression reporter modulators in myotubes – cell-based, C2C12 myotubes, firefly/Renilla luciferase, luminescence, FRG1 inhibition for FSHD, primary screen (AID 1084). As to conditions: FRG1 promoter luciferase, higher = more signal, called active from +8 up or from −8 down.
Assay [9] is described as follows: small molecules captured by biotinylated probe aFST – biochemical, small-molecule microarray, fluorescence 635/667, stem cell growth factor project, primary screen (AID 1086).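 Also: score merges 667 nm fluorescence with signal-to-noise of each printed compound spot.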 Conditions: higher = more signal.
Assay [10] in a line: binders of probe aHhip on microarray, primary screen, stem cell growth factor project, biochemical, small-molecule microarray, fluorescence 635/667 (AID 1087).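 Also: score merges spot fluorescence at 667nm with spot signal to noise ratio.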 Conditions: higher = more signal.
Assay [11] has as its system PRMT1 (protein arginine N-methyltransferase 1). Kind of assay: small molecules binding arginine methyltransferase PRMT1 – biochemical, small-molecule microarray, 635 nm fluorescence, primary screen (AID 1088).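 Also: binding of Prmt1 protein to compounds spotted on small-molecule microarray slides.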 Conditions: higher = more signal.
Assay [12] in a line: growth effects on S. cerevisiae YJM789 – YJM789 clinical isolate, OD600, 24 h, basal, primary screen (AID 1089).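 Also: growth of clinical yeast isolate S. cerevisiae YJM 789 seeded 1000 cells per well; test concentration not given here.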 As to conditions: higher = more signal, called active from +8 up or from −8 down.
The nature of assay [13]: S. pombe growth modifiers, basal conditions – strain 972, OD600, 24 h, no modulator, primary screen (AID 1090).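 Also: basal condition with compound alone and no growth modifier present; test concentration not given here.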 Conditions: S. pombe 972 growth, higher = more signal, called active from +8 up or from −8 down.
Assay [14] is described as follows: budding yeast growth modifiers under rapamycin – strain BY4716, OD600, 96 h, primary screen (AID 1091). Also: test concentration not given here. As to conditions: S. cerevisiae BY4716 + rapamycin, higher = more signal, called active from +8 up or from −8 down.
The target in assay [15] is Torsin-1A-interacting protein 2 (Homo sapiens) (UniProt Q8NFQ8). Nature of the assay: small molecules binding lysate-expressed LULL1 – cell lysate, human LULL1 lysate, 635/667 nm fluorescence, primary screen (AID 1092).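 Also: probe is lysate of COS7 cells overexpressing human LULL1; score merges per-feature 667 nm fluorescence with signal-to-noise.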 Conditions: small-molecule microarray, hLULL1 lysate binding, 635 nm fluorescence; higher = more signal.
Sequence of Torsin-1A-interacting protein 2 (Homo sapiens) (Q8NFQ8 whole entry, looked up): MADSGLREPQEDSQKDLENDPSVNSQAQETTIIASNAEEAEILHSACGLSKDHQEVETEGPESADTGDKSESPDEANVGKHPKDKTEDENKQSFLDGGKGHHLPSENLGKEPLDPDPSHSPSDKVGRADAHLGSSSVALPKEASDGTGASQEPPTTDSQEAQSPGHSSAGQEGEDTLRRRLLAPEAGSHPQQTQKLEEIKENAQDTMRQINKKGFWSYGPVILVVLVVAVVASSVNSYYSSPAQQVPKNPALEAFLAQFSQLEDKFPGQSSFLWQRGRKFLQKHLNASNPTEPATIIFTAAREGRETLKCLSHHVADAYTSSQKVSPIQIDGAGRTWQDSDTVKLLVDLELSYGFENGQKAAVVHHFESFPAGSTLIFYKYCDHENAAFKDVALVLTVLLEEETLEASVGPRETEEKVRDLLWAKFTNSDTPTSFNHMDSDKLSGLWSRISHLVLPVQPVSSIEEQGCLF
Assay [16] is described as follows: optical density change of DRC41 E. coli – strain DRC41, OD650, 24 h, E. coli filamentation project, primary screen (AID 1093).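 Also: MC1000 strain lacking acrAB efflux and sulA so SOS filamentation is blocked; test concentration not given here.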 As to conditions: E. coli DRC41 growth, higher = more signal, called active from +8 up or from −8 down.
A short description of assay [17]: probe aLefty2 binding to arrayed compounds – biochemical, biotinylated probe, 635/667 nm fluorescence, primary screen (AID 1094).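 Also: score merges spot fluorescence near 667 nm with spot signal-to-noise ratio.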 As to conditions: small-molecule microarray, higher = more signal.
Assay [18] has as its system Noggin (protein binding on small-molecule microarray). Kind of assay: small molecules binding Noggin protein – biochemical, 635/667 nm fluorescence, primary screen (AID 1095).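 Also: score merges 667 nm feature fluorescence with signal to noise over triplicate slides.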 Conditions: 635 nm fluorescence, higher = more signal.
The target of assay [19] is Neurogenic locus notch homolog protein 3 (Homo sapiens) (UniProt Q9UM47). Kind of assay: small molecules binding NOTCH3 protein – biochemical, 635/667 nm fluorescence, primary screen (AID 1096). As to conditions: small-molecule microarray, 635 nm fluorescence, higher = more signal.
Sequence of Neurogenic locus notch homolog protein 3 (Homo sapiens) (Q9UM47 whole entry, looked up): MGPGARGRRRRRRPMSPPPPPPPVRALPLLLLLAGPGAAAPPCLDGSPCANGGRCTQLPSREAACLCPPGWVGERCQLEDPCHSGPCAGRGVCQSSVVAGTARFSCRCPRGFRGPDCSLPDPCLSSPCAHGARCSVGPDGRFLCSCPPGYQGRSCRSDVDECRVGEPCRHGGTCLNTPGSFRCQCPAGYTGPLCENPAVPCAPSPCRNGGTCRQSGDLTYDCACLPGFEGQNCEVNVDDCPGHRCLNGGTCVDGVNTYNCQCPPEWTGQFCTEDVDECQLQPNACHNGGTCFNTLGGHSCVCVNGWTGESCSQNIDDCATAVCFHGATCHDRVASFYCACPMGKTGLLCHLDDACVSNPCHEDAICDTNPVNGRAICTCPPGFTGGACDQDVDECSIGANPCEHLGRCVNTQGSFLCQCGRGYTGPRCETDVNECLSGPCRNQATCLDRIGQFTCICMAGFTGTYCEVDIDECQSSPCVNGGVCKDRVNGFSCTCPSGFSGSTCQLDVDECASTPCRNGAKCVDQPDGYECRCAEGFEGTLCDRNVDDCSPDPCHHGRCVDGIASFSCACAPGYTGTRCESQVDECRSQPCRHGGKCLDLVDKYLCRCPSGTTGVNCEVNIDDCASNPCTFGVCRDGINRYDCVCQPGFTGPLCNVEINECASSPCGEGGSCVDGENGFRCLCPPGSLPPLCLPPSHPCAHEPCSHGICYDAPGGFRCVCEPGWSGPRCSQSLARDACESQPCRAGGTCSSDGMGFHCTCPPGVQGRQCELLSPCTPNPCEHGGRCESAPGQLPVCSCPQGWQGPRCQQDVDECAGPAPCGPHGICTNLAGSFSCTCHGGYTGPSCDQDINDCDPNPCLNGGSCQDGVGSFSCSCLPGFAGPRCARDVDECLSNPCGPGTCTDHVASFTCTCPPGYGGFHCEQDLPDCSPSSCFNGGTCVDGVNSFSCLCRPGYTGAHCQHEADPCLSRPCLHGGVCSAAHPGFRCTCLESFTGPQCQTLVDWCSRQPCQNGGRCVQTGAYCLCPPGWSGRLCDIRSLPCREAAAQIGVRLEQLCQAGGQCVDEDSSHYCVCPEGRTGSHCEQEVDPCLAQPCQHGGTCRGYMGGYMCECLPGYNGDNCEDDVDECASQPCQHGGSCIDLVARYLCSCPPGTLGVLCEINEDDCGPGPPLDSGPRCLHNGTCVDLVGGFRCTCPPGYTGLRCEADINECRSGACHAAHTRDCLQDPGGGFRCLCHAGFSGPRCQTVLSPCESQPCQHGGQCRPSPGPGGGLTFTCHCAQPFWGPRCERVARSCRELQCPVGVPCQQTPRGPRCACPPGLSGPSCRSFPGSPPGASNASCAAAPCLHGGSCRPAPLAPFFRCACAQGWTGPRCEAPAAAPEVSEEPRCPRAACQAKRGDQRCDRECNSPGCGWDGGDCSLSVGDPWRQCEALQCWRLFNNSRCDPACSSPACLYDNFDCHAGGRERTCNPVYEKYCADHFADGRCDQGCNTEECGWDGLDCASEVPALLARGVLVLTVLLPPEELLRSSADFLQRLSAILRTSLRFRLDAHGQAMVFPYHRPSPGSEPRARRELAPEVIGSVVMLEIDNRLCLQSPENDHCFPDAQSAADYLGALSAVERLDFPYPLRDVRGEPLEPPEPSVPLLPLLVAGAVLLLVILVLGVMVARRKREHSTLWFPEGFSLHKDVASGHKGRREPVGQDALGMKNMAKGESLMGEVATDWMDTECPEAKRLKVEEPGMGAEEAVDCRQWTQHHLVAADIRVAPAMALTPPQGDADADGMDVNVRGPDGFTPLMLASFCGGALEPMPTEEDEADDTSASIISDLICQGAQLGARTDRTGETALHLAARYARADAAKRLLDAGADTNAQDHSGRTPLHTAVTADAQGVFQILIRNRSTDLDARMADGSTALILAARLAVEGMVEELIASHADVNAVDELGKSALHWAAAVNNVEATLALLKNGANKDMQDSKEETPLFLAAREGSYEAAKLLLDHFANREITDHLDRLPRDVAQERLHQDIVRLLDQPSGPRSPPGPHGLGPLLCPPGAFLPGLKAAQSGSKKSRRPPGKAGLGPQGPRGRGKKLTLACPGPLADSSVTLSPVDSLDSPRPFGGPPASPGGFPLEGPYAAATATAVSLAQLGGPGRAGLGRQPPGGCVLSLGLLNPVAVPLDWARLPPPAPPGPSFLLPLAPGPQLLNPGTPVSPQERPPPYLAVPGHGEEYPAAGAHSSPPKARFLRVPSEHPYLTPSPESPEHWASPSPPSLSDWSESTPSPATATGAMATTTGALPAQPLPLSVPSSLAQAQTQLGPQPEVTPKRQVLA
Assay [20] is described as follows: probe aEGFR binding to arrayed compounds – biochemical, biotinylated probe, 635/667 nm fluorescence, primary screen (AID 1097).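 Also: probe is a biotinylated anti-EGFR antibody binding compounds printed on slides; score combines fluorescence near 667 nm and signal to noise of each spot.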 As to conditions: small-molecule microarray, higher = more signal.

In the case of `Cc1ccc(S[C@]2(C(=O)NC(C)C)CC(=O)N(C3Cc4ccccc4C3)[C@@H]2c2ccc(CO)cc2)cc1`, the composite z-score in [1] was -0.796; in assay [2], 0.172; in assay [3], -0.148; in [4], 0.301; in [5] it was -0.586; in [6] it was 1.42. Also, the composite z-score in [7] was 0.62; in assay [9], -0.554; in assay [10], -0.292; in [11] it was 1.53; in assay [15], 2.95; in assay [17], -0.222. The composite z-score was -0.0057 in assay [18], 0.506 in [19] and -0.308 in assay [20]. Moreover, the z-score was -2.74 (inactive) in [8]; 0.106 (inactive) in assay [12]; -1.65 (inactive) in assay [13]; -0.517 (inactive) in assay [14]; -2.16 (inactive) in assay [16].

Take `CC(c1ccccc1)C(O)C1C=CC2C(=O)N(C)C(=O)C2N1N(c1ccccc1)c1ccccc1` (stereo not given): the composite z-score in [1] is 1; in assay [2] it was 0.23; in assay [3], 0.0395; in [4], -0.167; in [5] it was 1.08; in assay [6], 0.504. For the same compound, the composite z-score is 1.03 in assay [7]; 0.657 in assay [9]; -0.0024 in assay [10]; 0.396 in assay [11]; 1.65 in assay [15]; 0.424 in assay [17]. Moreover, the figures for the composite z-score in assay [18], in assay [19] and in assay [20] were -0.959, 0.363 and -0.0322, respectively. The z-score in assay [8] is -0.206 (inactive); in [12], 0.414 (inactive); in assay [13], 0.184 (inactive); in [14], 1.27 (inactive); in assay [16] it was -1.1 (inactive).

With `COCCCNC(=O)[C@@]1(c2ccc([N+](=O)[O-])cc2)CC(=O)N(C2CCCCC2)[C@@H]1c1ccc(CO)cc1`, the composite z-score in assay [1] is -1.19; in [2], -0.655; in assay [3], -0.248; in [4], 0.174; in [5] it was -0.243; in [6], 0.763. The composite z-score in assay [7] is 1.39; in assay [9], -0.604; in [10], -0.859; in assay [11], 0.139; in [15], 2.04; in assay [17], -0.509. The values for the composite z-score in [18], in [19] and in assay [20] were -0.836, -0.193 and -0.421, respectively. In addition, the z-score in [8] is -0.912 (inactive); in assay [12], -0.707 (inactive); in [13], -0.591 (inactive); in [14], -0.432 (inactive); in assay [16], 0.77 (inactive).

For the compound `COc1ccc(CCN2C(=O)[C@@]3(c4ccc([N+](=O)[O-])cc4)CC(=O)N(CC45CC6CC(CC(C6)C4)C5)[C@@H]3c3ccc(CO)cc32)cc1`, the composite z-score in [1] was 0.188; in [2], -0.063; in assay [3] it was 0.0201; in [4] it was 0.142; in [5] it was -0.18; in [6] it was 0.978. Besides, the composite z-score in assay [7] is 0.956; in [9], -0.0561; in assay [10] it was -0.0296; in [11] it was 1.55; in [15], 2.09; in assay [17] it was 0.141. The composite z-score in [18] was -0.223; in assay [19], 0.294; in assay [20], -0.109. In addition, the z-score was -0.241 (inactive) in [8]; 0.0722 (inactive) in assay [12]; -0.3 (inactive) in [13]; -1.6 (inactive) in [14]; -0.463 (inactive) in [16].

`CC(C)CN1C(=O)[C@@]2(Cc3ccccc31)c1ccccc1C(=O)N(C1CCCCC1)[C@H]2c1ccc(CO)cc1`: the composite z-score in assay [1] is 0.523; in assay [2] it was -0.21; in [3], -0.172; in [4] it was -0.538; in assay [5] it was -1.08; in assay [6], -0.388. Also, the composite z-score is -0.0501 in assay [7]; -0.382 in assay [9]; -0.226 in assay [10]; 0.499 in assay [11]; 2.01 in [15]; -0.121 in assay [17]. Moreover, the results for the composite z-score in assay [18], in [19] and in assay [20] were -0.901, -1.35 and -0.179, respectively. Besides, the z-score in [8] was 0.172 (inactive); in assay [12], -1.6 (inactive); in [13], -1.32 (inactive); in assay [14], -2.34 (inactive); in [16] it was 1.56 (inactive).
